In PubChem BioAssay (NCATS) one finds Potency, outcome and activity change, negative = cytotoxicity data, which are given here for 28 molecules.

Records with an inconclusive call do not appear. Unmarked numbers belong to inactive results. Active and inactive are the calls of the source. The call rests on the fitted dose curve; in most records, active means well fitted curve in the direction sought with a large enough effect; inconclusive means small, poorly fitted or top-dose-only effect, or another doubt; inactive means no such curve, though single readings can be large; an effect the other way counts as inactive or inconclusive.

A short description of test [1]: P-glycoprotein substrates identified in KB-3-1 adenocarcinoma cell line, qHTS therapeutic library screen (AID 1346986). Further: nearly all actives have a fitted effect of over 60% in size.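 Further: potency is for cytotoxicity meaning loss of cell viability.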 The method in brief: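 Using luminescence to quantify ATP, parental and P-gp-overexpressing KB cells were compared after 72 h compound titration. KB-8-5-11 was also run with the P-gp inhibitor tariquidar.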
In general terms: In qHTS, concentration-response curves come from the screen itself.

Test [2] in a line: P-glycoprotein substrates identified in KB-8-5-11 adenocarcinoma cell line, qHTS therapeutic library screen (AID 1346987). Further: nearly all actives have a fitted effect of over 65% in size. On activity change, negative = cytotoxicity: series mostly up to about 44 µM; on the % scale 0 is the no-effect control and ±100 the full control effect. The method in brief:
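In this qHTS, P-gp-rich KB-8-5-11 cells received library compounds across a concentration range. Viability was quantified by luminescence after 72 h at 37 degree C.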
Potency means the concentration at half of the fitted maximal effect.

Turning to `CCN1CCN(Cc2ccc(NC(=O)c3ccc(C)c(NC(=O)c4cncc(-c5cccs5)c4)c3)cc2C(F)(F)F)CC1`, the Potency in test [1] is 2.06 µM (active); in test [2], 7.31 µM (active).

In the case of `CC(C)(F)C[C@@H](N[C@@H](c1ccc(-c2ccc(S(C)(=O)=O)cc2)cc1)C(F)(F)F)C(=O)NC1(C#N)CC1`, in test [1], the Potency result is “inactive”.

On to `CC(C)=CCC(O)/C(C)=C/CO[C@@H]1O[C@H](CO)[C@@H](O)[C@H](O)[C@H]1O` (some centres not stated), for which, in test [1], the Potency result was “inactive”.

As to `CC(C)=CCC/C(C)=C/CO[C@@H]1O[C@H](CO)[C@@H](OC(=O)/C=C/c2ccc(O)cc2)[C@H](O[C@@H]2O[C@@H](C)[C@H](O)[C@@H](O)[C@H]2O)[C@H]1O`, the Potency result in test [1] and in test [2] was “inactive” each time.

With `COc1cc(C(=O)O)ccc1OC1OC(CO)C(O)C(O)C1O` (configuration not stated), in test [1], the Potency entry was “inactive”.

Take `COC(=O)[C@H](O)[C@H]1C(C)(C)[C@H](OC(=O)C(C)C)[C@@]2(O)C(=O)[C@]1(C)C1CC[C@]3(C)C(CC(=O)O[C@H]3c3ccoc3)[C@]13O[C@@H]32` (some centres not stated): the Potency result in test [1] is “inactive”.

Regarding `CC(C)CC1NC(=O)C(C)NC(=O)C(CC(C)C)OC(=O)CCCNC1=O` (configuration not stated), the Potency entry in test [1] and in test [2] was “inactive” each time.

Turning to `C=C1C(=O)OC2CC(C)=C(C(C)CCCO)C(O)C12` (configuration not stated), the Potency result in test [1] and in test [2] was “inactive” in each case.

`O=C(OC1C=C(CO)C2C(OC3OC(CO)C(O)C(O)C3O)OC=CC12)c1ccc(O)cc1` (configuration not stated): the Potency entry in test [1] and in test [2] was “inactive” each time.

In the case of `CCOC(=O)c1cc(C#N)c(N2CCC(C(=O)NS(=O)(=O)Cc3ccccc3)CC2)nc1C`, the Potency result in test [1] and in test [2] was “inactive” each time.

Regarding `Cc1cc(Cl)ccc1COc1ccnn1-c1cc(C(=O)O)ccn1`, the Potency entry in test [1] and in test [2] was “inactive” in each case.

On to `O=C(Nc1ccn[nH]1)c1c(F)cccc1F`, for which the Potency result in test [1] and in test [2] was “inactive” throughout.

Take `O=C(O[C@H]1[C@@H]2C=CO[C@@H](O[C@@H]3O[C@H](CO)[C@@H](O)[C@H](O)[C@H]3O)[C@@H]2[C@@]2(CO)O[C@@H]12)c1ccccc1`: the Potency entry in test [1] and in test [2] was “inactive” each time.

As to `CC(=O)OC1/C(C)=C/C(=O)C(OC(C)=O)C(C)(C)/C=C/C(C)C(=O)C2(OC(C)=O)CC(C)C(OC(=O)c3ccccc3)C12` (configuration not stated), the Potency result in test [1] and in test [2] was “inactive” each time.

`CC(C)(C)C(=O)CN1C(=O)[C@H](NC(=O)Nc2cccc(C(=O)O)c2)CN(C2CCCCC2)c2ccccc21`: the Potency result in test [1] and in test [2] was “inactive” each time.

As for `CC1OC(OC2C(O)C(OC3CCC4(C)C(CCC5(C)C4CC=C4C6CC(C)(COC7OC(CO)C(O)C(O)C7O)CC(O)C6(C)CCC45C)C3(C)C)OC(C(=O)O)C2O)C(O)C(O)C1OC1OCC(O)C(O)C1O` (configuration not stated), in test [1], the outcome is “inactive [at 9.29 µM]”. Moreover, in test [2], the activity change, negative = cytotoxicity was 1.43% [at 9.29 µM].

Turning to `COC(=O)C1=COC(OC2OC(CO)C(O)C(O)C2O)C2C1C=CC2(O)CO` (configuration not stated), the Potency result in test [1] and in test [2] was “inactive” throughout.

For the molecule `C[C@H]1C(=O)N2c3ccccc3[C@@]3(O)C[C@@H]4C(=O)N[C@](C)(c5nc6ccccc6c(=O)n54)N1[C@@H]23`, the Potency entry in test [1] and in test [2] was “inactive” throughout.

With `CC1(C)C=CN2C(=O)C3=CCCN3C(=O)[C@@H]2C[C@@]12Nc1ccccc1C2=O`, the Potency entry in test [1] and in test [2] was “inactive” in each case.

As for `[N-]=[N+]=N[C@]1(CO)O[C@@H](n2ccc(=O)[nH]c2=O)[C@@H](O)[C@@H]1O`, the Potency result in test [1] and in test [2] was “inactive” in each case.

Regarding `C[C@@H](O)[C@H](NC(=O)c1ccc(C#Cc2ccc(CN3CCOCC3)cc2)cc1)C(=O)NO`, the Potency entry in test [1] and in test [2] was “inactive” throughout.

Regarding `COC1=CC(=O)CC(C)C12Oc1cc(OC)cc(O)c1C2=O` (configuration not stated), the Potency entry in test [1] and in test [2] was “inactive” throughout.

`Cc1ccc(C(=O)Nc2noc3ccccc23)cc1`: the Potency result in test [1] and in test [2] was “inactive” in each case.

Take `CC1(C)CC[C@]2(C(=O)O[C@@H]3O[C@H](CO)[C@@H](O)[C@H](O)[C@H]3O)CC[C@]3(C)C(=CCC4[C@@]5(C)C[C@@H](O)[C@H](O)C(C)(C)C5[C@H](O)C[C@]43C)[C@@H]2[C@@H]1O` (some centres not stated): the Potency entry in test [1] and in test [2] was “inactive” each time.

As for `N#C[C@@H]1CCCN1C(=O)CNC12CC3CC(CC(O)(C3)C1)C2`, the Potency entry in test [1] and in test [2] was “inactive” each time.

As to `CC(C)=CCC[C@](C)(O)[C@H]1CC[C@]2(C)[C@@H]1[C@H](O)CC1[C@@]3(C)CC[C@H](O)C(C)(C)C3[C@@H](O[C@@H]3O[C@H](CO)[C@@H](O)[C@H](O)[C@H]3O[C@@H]3OC[C@@H](O)[C@H](O)[C@H]3O)C[C@]12C` (some centres not stated), the Potency result in test [1] and in test [2] was “inactive” throughout.

Turning to `CCCOc1ccc(-c2nc(OC)c3ccccc3n2)cc1`, the Potency entry in test [1] and in test [2] was “inactive” in each case.

As for `CC(=O)N[C@@H](CCCCN)C(=O)N(C)[C@@H](CC(C)C)C(=O)N[C@H](C(=O)N(C)[C@@H](Cc1ccccc1)C(=O)N[C@H](Cc1ccccc1)C(N)=O)C(C)C`, the outcome in test [1] and in test [2] was “inactive [at 5.11 µM]” in each case.
